Laboratory results from publication PMC4336329 (PLoS ONE, 2015).
Hit rate of the full screen: of about 310,000 compounds, about 14,000 (4.5%) showed an effect of 50% or more. Effects have a minus sign here. The entries come from a sample that favours strong results as a whole.

Each compound was assayed against human ether-à-go-go-related gene (hERG) potassium channel (human, UniProt Q12809) (assay: primary screen, population patch clamp on CHO cells stably expressing hERG; higher = less effect of the substance).
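Further: peak tail current of the secondary pulse compared with the same well before compound.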

Sequence of human ether-à-go-go-related gene (hERG) potassium channel (Q12809 whole entry, looked up): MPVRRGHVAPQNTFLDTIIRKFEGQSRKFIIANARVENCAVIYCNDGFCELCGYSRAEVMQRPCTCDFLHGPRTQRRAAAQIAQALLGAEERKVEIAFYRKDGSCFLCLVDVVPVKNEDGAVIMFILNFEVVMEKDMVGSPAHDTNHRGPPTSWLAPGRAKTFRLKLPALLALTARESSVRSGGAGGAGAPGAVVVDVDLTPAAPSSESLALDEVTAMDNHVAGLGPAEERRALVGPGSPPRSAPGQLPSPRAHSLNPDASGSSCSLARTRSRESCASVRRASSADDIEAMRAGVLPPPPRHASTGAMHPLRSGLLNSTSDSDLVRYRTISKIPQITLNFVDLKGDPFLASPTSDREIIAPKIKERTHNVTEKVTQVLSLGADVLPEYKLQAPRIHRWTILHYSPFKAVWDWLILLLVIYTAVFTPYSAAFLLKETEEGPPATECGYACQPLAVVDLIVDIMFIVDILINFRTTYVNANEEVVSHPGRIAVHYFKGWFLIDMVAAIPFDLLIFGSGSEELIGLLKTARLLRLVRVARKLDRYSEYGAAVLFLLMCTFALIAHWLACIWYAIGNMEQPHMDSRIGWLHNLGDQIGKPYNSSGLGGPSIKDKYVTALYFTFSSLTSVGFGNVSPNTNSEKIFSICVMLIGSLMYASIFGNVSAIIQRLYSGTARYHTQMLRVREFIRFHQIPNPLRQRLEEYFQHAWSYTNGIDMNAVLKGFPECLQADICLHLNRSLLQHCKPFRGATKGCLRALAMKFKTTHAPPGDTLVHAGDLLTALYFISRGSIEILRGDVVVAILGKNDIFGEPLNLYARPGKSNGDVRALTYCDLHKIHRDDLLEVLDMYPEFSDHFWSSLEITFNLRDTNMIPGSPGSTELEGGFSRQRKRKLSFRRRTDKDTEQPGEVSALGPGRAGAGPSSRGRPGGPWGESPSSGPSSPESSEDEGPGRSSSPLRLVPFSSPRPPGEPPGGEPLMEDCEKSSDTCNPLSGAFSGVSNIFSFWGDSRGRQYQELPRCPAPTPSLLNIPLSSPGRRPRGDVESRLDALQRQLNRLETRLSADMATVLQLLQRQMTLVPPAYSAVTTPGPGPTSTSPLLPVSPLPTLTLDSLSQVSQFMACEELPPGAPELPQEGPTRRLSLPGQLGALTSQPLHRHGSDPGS

Going from `O=S1(=O)CCN(Cc2ccccc2Cl)CC1` to `Cl.O=C(CN1CCCCC1)c1ccc2c(c1)OCO2`, the “hERG current change (%, negative = inhibition) at 10uM” value rises from -11.1% to -4.7%.

Going from `Cc1cc(C(=O)Nc2ccccc2C)n(-c2ccccc2)n1` to `Cc1ccccc1NC(=O)CN1CCC(n2nnc3ccccc32)CC1`, the “hERG current change (%, negative = inhibition) at 10uM” value falls from 16.5% to -38.8%.

Going from `COc1ccc(NC(=O)C2CCC(=O)N2S(=O)(=O)c2ccc(C)cc2)c(OC)c1` (centres unmarked) to `Cc1ccc(NC(=O)COc2ccc(S(=O)(=O)N3CCOCC3)cc2)cc1`, the “hERG current change (%, negative = inhibition) at 10uM” value rises from -11% to 7.98%.

Going from `COc1ccc(-c2c3c(=O)n(C)c(=O)n(C)c3cn2-c2ccccc2O)cc1` to `COc1ccc(Cn2cc(C(=O)c3ccccc3)c(=O)c3cc(OC)ccc32)cc1`, the “hERG current change (%, negative = inhibition) at 10uM” value falls from -9.54% to -31.3%.

Compared with `O=C(CN1CCC(n2nnc3cc(F)ccc32)CC1)Nc1ccccc1N1CCOCC1`, `Cc1ccc2c(c1)nnn2C1CCN(CC(=O)Nc2ccccc2N2CCOCC2)CC1` is lower in “hERG current change (%, negative = inhibition) at 10uM” value: -66.6% for the first, -69.8% for the second.

Compared with `COc1ccc(Cl)cc1NC(=O)CN1CCC(n2nnc3cc(C)ccc32)CC1`, `COC(=O)c1ccccc1NC(=O)CN1CCC(n2nnc3cc(F)ccc32)CC1` is higher in “hERG current change (%, negative = inhibition) at 10uM” value: -24.2% for the first, -14.3% for the second.

Compared with `CC(C)(C)c1ccc(C(=O)N2CCC(C(=O)N3CCCCC3)CC2)cc1`, `CC1CC(C)CN(C(=O)c2ccc(Br)c(S(=O)(=O)N3CCOCC3)c2)C1` (centres unmarked) is lower in “hERG current change (%, negative = inhibition) at 10uM” value: -3.01% for the first, -26.6% for the second.

Compared with `Cc1cccc(C(C)(C)C)c1OCCOCCN1CCCC1`, `O=C(COc1ccc([N+](=O)[O-])cc1)Nc1ccc(N2CCCC2)cc1` is higher in “hERG current change (%, negative = inhibition) at 10uM” value: -20.6% for the first, 12.1% for the second.

Going from `CN(C(=O)CN1CC=C(c2ccccc2)CC1)c1c(N)n(Cc2ccccc2)c(=O)[nH]c1=O` to `COc1ccc2c(c1)c(=O)c(C(=O)c1ccccc1)cn2Cc1ccccc1`, the “hERG current change (%, negative = inhibition) at 10uM” value falls from 25.8% to -71.8%.

Going from `Cc1ccc(-n2nc3c(=O)n(CC(=O)NCc4ccc(C)o4)nc(C)c3c2C)cc1` to `COc1ccc2c(c1)c(=O)c(C(=O)c1ccc(C)cc1)cn2CC(=O)Nc1ccc(F)cc1`, the “hERG current change (%, negative = inhibition) at 10uM” value falls from 13.1% to -10.1%.

First: Cc1nn(C2CCS(=O)(=O)C2)c(Cl)c1/C=C/C(=O)OCC(=O)N(C)C (centres unmarked)
Second: CCCc1cc(=O)[nH]c(SCC(=O)N(CC)C2CCS(=O)(=O)C2)n1 (centres unmarked)
The “hERG current change (%, negative = inhibition) at 10uM” value of the first is lower: 11.3% for the first, 13.2% for the second.

First: O=C(COc1ccc([N+](=O)[O-])cc1)Nc1ccc(N2CCN(C(=O)c3ccco3)CC2)cc1
Second: CCN1CCN(c2ccc(NC(=O)COc3ccc([N+](=O)[O-])cc3)cc2)CC1
The “hERG current change (%, negative = inhibition) at 10uM” value of the first is higher: 6.27% for the first, -54.3% for the second.

Going from `O=C(COc1ccc(Cl)cc1)Nc1ccc(CN2CCOCC2)cc1` to `O=C(COc1ccc(Br)cc1)Nc1ccc(CN2CCOCC2)cc1`, the “hERG current change (%, negative = inhibition) at 10uM” value falls from -39.6% to -40.6%.

Compared with `O=C(COc1ccc([N+](=O)[O-])cc1)Nc1ccc(S(=O)(=O)N2CCOCC2)cc1`, `O=C(COc1ccc(S(=O)(=O)N2CCOCC2)cc1)Nc1cccc([N+](=O)[O-])c1` is higher in “hERG current change (%, negative = inhibition) at 10uM” value: -53.8% for the first, -39% for the second.

Going from `O=C(COc1ccc([N+](=O)[O-])cc1)Nc1ccc(CN2CCOCC2)cc1` to `COc1ccc(OCC(=O)Nc2ccccc2OC(F)F)cc1`, the “hERG current change (%, negative = inhibition) at 10uM” value rises from -52.3% to -22.2%.

Compared with `Cc1scc(C(=O)N/N=C/c2ccco2)c1C`, `Cl.O=C(CN1C2=NCCN2c2ccccc21)c1ccco1` is lower in “hERG current change (%, negative = inhibition) at 10uM” value: 2.52% for the first, -20.7% for the second.

Compared with `N=C(N)c1c(O)n(C2CCCCC2)c(=O)n(C2CCCCC2)c1=O`, `CCOC(=O)c1[nH]c(C)c(C(=O)N2CCc3ccccc32)c1C` is lower in “hERG current change (%, negative = inhibition) at 10uM” value: 18.5% for the first, -12.6% for the second.

Compared with `CC1Cc2ccccc2N1C(=O)c1cc2sccc2n1Cc1ccc(F)cc1` (centres unmarked), `COc1ccc2c(c1)c(=O)c(C(=O)c1ccccc1)cn2Cc1ccc(C)cc1` is lower in “hERG current change (%, negative = inhibition) at 10uM” value: 12.3% for the first, -75% for the second.

First: Oc1ccc(-c2nnc(SCc3ccccc3)o2)cc1
Second: Br.O=C(CN1C2=NCCN2c2ccccc21)c1ccc(Br)cc1
The “hERG current change (%, negative = inhibition) at 10uM” value of the first is higher: -8.15% for the first, -67.6% for the second.

Compared with `COc1ccc2c(c1)c(=O)c(C(=O)c1ccc(Cl)cc1)cn2CC(=O)Nc1ccc(F)cc1`, `COc1ccc2c(c1)c(=O)c(C(=O)c1ccc(F)cc1)cn2CC(=O)Nc1ccc(F)cc1` is lower in “hERG current change (%, negative = inhibition) at 10uM” value: 12.4% for the first, -5.61% for the second.

Compared with `Cc1cccc(NC(=S)NC2CCSc3ccccc32)c1` (centres unmarked), `COc1cc2c(cc1OC)-c1cc(Nc3ccccc3)nc(=O)n1CC2` is lower in “hERG current change (%, negative = inhibition) at 10uM” value: 14.5% for the first, -64.1% for the second.

Compared with `NC(=O)C(c1ccccn1)c1ncc(C(F)(F)F)cc1Cl` (centres unmarked), `CC(C)(C)n1nnnc1C(c1ccc(Cl)cc1)N(Cc1cccnc1)Cc1ccco1` (centres unmarked) is lower in “hERG current change (%, negative = inhibition) at 10uM” value: 11.7% for the first, -14.7% for the second.

First: Br.O=C(CN1C2=NCCN2c2ccccc21)c1ccc2c(c1)OCO2
Second: O=C(NCc1ccc2c(c1)OCO2)Nc1ccc(Cl)cc1
The “hERG current change (%, negative = inhibition) at 10uM” value of the first is lower: -60.9% for the first, 5.12% for the second.

Going from `Cc1ccc(OCC(=O)NCC(=O)Nc2ccc(F)c(F)c2F)c([N+](=O)[O-])n1` to `Cc1nc(Nc2cccc(C(C)O)c2)c2nnn(Cc3ccc(F)cc3)c2n1` (centres unmarked), the “hERG current change (%, negative = inhibition) at 10uM” value rises from -34.4% to 5.08%.

Compared with `CCc1ccc(CN(C)C(=O)CCc2nc3ccccc3n(-c3ccc(OC)cc3)c2=O)cc1`, `COc1ccc(-n2c(=O)c(CCC(=O)N(C)Cc3ccccc3C)nc3ccccc32)cc1` is lower in “hERG current change (%, negative = inhibition) at 10uM” value: -0.36% for the first, -50.4% for the second.

Compared with `COc1ccc(-n2c(=O)c(CCC(=O)N(C)Cc3cccs3)nc3ccccc32)cc1`, `COc1ccc(Nc2cc3n(c(=O)n2)CCc2cc(OC)c(OC)cc2-3)cc1` is higher in “hERG current change (%, negative = inhibition) at 10uM” value: -38.7% for the first, 4.8% for the second.

`COc1cc2c(cc1OC)-c1cc(Nc3ccc(C)cc3)nc(=O)n1CC2` was tested, and the “hERG current change (%, negative = inhibition) at 10uM” value was -8.97%.
